Source: the supplement of paper PMC11732987, “Enantioselective OTUD7B fragment discovery through chemoproteomics screening and high-throughput optimisation” (Communications Chemistry, 2025)

How the values were obtained:
Assay in all cases: log2 ratio of Biotin-Ahx-Ub-VS probe labelling (fragment/DMSO); higher = less target engagement (more negative = stronger competition), active = hit call of the paper (q ≤ 0.05, log2 ratio ≤ -1)
Details in all cases: compound concentration: 200 uM; treatment time: 3 h
[1] = molecular target: T1, OTUD6B (UniProt Q8N6M0)
T1 sequence (whole entry): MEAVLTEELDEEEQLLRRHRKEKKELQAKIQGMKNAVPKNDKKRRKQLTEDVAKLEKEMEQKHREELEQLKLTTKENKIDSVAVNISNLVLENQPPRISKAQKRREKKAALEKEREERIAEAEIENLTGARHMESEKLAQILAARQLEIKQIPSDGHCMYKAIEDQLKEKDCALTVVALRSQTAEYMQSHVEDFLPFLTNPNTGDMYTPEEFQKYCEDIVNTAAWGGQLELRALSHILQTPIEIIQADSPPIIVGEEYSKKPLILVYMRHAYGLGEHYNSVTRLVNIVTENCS
In short: (§1)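 Triplicate samples of HEK293T lysate, 495 µg each, received fragment at 200 µM or vehicle for 3 h, followed by Biotin-Ahx-Ub-VS (0.5 µM final) for 1 h. After NeutrAvidin enrichment of labelled DUBs and LysC/trypsin digestion, peptides were run by diaPASEF LC-MS/MS. The values are average log2 fragment/vehicle ratios from global-median-normalised Spectronaut label-free quantities, tested by unpaired t-test on proteins having ≥2 unique peptides.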

[2] = molecular target: T2, OTUD7B (UniProt Q6GQQ9)
T2 sequence (whole entry): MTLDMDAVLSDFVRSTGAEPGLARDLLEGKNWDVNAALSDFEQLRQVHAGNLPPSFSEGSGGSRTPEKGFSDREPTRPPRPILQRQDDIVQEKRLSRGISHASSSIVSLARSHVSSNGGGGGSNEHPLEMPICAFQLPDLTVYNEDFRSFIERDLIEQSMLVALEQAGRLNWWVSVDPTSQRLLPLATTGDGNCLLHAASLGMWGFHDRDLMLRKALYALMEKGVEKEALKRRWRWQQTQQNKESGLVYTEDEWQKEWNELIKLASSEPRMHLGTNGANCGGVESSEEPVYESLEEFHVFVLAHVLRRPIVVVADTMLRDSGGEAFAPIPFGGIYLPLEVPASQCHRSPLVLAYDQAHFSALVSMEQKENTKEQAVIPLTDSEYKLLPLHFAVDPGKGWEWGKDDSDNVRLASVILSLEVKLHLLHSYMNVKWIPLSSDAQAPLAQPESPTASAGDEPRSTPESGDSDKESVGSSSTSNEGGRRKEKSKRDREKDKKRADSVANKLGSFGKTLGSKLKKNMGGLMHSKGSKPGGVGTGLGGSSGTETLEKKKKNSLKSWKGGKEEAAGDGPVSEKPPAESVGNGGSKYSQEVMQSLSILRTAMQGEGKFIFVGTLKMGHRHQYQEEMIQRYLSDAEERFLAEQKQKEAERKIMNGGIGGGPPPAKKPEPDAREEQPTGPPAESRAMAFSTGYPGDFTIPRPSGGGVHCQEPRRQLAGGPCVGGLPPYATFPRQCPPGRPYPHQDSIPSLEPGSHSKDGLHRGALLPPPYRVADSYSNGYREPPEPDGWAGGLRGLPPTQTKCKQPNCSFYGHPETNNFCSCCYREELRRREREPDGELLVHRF
In short: as §1

[3] = molecular target: PRPF8 (UniProt Q6P2Q9)
In short: as §1

[4] = molecular target: T3, PSMD7 (UniProt P51665)
T3 sequence (whole entry): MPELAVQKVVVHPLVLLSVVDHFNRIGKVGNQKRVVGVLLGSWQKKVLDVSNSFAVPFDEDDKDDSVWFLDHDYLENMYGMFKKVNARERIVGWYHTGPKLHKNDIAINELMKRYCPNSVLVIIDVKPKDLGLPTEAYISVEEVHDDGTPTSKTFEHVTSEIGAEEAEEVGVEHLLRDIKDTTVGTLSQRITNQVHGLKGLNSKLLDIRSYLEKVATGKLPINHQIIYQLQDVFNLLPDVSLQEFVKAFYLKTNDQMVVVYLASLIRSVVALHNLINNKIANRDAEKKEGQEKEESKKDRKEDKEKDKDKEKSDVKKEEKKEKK
In short: as §1

[5] = molecular target: UCHL1 (UniProt P09936)
UCHL1, sequence (P09936 whole entry, looked up): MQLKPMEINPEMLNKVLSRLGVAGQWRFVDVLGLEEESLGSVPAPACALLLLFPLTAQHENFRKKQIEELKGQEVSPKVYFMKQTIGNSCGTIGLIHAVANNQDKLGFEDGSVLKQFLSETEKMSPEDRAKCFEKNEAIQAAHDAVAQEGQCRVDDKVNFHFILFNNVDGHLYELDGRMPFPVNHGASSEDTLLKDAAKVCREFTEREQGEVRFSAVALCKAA
In short: as §1

[6] = molecular target: T4, UCHL3 (UniProt P15374)
T4 sequence (whole entry): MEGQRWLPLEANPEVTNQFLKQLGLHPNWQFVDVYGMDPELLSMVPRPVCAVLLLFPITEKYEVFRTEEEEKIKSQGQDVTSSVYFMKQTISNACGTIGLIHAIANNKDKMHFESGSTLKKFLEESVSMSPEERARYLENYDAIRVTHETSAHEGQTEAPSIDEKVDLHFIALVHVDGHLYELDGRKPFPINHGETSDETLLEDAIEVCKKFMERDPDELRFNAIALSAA
In short: as §1

[7] = molecular target: T5, UCHL5 (UniProt Q9Y5K5)
T5 sequence (whole entry): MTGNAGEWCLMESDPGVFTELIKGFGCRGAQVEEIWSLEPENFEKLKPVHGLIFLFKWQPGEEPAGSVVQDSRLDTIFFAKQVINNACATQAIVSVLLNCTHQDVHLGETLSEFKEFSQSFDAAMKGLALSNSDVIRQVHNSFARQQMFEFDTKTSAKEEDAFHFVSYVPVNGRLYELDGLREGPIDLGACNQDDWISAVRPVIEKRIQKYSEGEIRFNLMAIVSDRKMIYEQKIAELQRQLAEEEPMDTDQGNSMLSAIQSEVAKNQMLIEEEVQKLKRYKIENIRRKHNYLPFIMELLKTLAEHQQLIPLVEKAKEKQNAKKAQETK
In short: as §1

[8] = molecular target: USP10 (UniProt Q14694)
USP10, sequence (Q14694 whole entry): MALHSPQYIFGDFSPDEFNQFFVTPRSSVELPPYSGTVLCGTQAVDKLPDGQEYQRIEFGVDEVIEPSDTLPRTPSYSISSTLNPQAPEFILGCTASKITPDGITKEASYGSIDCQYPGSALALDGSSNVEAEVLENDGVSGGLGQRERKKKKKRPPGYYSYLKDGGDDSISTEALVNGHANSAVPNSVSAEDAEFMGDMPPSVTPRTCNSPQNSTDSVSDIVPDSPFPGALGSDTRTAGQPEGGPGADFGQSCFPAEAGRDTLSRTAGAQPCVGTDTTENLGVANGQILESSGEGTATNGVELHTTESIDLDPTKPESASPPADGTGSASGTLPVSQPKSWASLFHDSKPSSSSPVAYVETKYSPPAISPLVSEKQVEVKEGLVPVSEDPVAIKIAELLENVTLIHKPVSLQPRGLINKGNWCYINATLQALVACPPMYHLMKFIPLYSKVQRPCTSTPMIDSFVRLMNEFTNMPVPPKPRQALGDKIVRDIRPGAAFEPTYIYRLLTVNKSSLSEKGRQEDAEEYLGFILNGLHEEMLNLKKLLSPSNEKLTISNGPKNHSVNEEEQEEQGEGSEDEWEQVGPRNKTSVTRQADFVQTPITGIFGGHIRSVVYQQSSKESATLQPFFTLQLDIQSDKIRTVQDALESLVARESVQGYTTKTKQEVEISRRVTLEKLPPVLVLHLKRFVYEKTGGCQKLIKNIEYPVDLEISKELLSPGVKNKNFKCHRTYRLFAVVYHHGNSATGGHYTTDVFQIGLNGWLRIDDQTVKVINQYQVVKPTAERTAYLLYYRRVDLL
In short: as §1

[9] = molecular target: T6, USP15 (UniProt Q9Y4E8)
T6 sequence (whole entry): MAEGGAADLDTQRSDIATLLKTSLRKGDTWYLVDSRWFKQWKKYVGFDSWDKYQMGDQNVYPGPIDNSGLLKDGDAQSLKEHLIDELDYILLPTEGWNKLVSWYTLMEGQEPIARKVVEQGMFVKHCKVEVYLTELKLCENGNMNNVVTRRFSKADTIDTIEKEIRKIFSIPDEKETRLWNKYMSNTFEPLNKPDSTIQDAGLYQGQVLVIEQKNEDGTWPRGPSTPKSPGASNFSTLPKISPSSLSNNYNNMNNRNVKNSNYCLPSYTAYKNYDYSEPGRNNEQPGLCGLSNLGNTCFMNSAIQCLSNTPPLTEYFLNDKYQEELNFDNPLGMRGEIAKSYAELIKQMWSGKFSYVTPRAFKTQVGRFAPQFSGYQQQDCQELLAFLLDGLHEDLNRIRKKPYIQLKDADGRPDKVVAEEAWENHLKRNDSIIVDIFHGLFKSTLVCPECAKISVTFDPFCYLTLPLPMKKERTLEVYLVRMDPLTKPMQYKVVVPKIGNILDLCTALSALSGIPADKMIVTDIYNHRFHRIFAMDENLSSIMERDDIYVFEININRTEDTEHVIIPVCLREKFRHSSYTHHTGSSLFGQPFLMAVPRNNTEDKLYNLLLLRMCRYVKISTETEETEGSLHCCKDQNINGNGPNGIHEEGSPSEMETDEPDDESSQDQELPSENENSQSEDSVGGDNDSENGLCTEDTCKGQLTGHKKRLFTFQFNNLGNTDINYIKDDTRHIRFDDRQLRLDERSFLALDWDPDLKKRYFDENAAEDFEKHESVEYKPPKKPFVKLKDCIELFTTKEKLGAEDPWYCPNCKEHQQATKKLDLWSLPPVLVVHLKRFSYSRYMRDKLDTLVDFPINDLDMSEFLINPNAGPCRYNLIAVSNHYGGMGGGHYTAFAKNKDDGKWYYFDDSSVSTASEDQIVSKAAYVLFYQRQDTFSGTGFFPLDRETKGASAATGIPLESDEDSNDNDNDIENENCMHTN
In short: as §1

[10] = molecular target: USP16 (UniProt Q9Y5T5)
USP16, sequence (Q9Y5T5 whole entry, looked up): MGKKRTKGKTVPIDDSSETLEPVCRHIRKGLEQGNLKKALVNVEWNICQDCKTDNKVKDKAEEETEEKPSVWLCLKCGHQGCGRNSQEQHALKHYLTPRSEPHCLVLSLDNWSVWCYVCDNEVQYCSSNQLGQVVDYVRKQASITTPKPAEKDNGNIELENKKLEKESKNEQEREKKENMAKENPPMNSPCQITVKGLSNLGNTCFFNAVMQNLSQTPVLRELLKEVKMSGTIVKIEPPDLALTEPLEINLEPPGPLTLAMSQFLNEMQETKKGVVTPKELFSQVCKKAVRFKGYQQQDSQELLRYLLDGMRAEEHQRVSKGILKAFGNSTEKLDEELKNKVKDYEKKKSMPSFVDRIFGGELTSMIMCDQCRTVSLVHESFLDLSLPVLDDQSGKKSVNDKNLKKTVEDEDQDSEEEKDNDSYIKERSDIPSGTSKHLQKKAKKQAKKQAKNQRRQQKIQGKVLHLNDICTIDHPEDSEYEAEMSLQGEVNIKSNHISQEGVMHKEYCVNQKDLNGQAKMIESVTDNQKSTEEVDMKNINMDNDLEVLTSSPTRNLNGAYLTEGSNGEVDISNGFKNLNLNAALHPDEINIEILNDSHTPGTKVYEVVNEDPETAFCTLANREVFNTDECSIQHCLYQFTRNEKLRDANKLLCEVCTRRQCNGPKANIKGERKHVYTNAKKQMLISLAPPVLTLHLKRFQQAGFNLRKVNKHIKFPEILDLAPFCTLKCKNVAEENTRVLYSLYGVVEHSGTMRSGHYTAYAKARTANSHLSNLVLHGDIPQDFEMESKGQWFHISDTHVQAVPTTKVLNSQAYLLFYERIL
In short: as §1

Measured: log2 ratio of Biotin-Ahx-Ub-VS probe labelling

Cn1cc(CN(Cc2ccc(Cl)cc2)C(=O)CCl)cn1
active: [10] -1.17
inactive: [1] -0.0472 | [2] -0.238 | [3] 0.208 | [4] 0.0391 | [5] -0.602 | [6] 0.113 | [7] -0.221 | [8] -0.0261 | [9] -0.272
